Whole data set: some 33,000 sequences, median “E-score (-0.5 to 0.5)” near -0.0014, cut for the highest 2% near 0.25. Shown is part of a subset that was picked to be rich in the highest values.
These sequences were tested against T1, Cad1 (UniProt P24813) (assay: PBM E-score (8-mer binding enrichment) (E-score (-0.5 to 0.5)); higher = stronger / more preferred TF binding). Details: protein concentration: 100 nM; construct: GST-full length.
T1 sequence: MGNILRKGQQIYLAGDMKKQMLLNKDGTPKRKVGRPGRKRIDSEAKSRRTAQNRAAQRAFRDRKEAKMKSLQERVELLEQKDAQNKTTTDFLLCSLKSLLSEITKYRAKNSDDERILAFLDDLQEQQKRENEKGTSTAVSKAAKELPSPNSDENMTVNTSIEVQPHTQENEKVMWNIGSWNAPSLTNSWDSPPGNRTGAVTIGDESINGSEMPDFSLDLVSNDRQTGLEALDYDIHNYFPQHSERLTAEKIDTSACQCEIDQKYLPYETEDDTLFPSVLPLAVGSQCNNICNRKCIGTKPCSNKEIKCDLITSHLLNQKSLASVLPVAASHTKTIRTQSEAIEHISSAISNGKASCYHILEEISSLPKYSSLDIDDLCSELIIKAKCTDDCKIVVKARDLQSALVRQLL
Summary of the method: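 E-scores (a modified Wilcoxon-Mann-Whitney statistic) were assigned by the Universal PBM Analysis Suite to every ungapped eight-base word pooled with its reverse complement. The input came from universal all-10-mer Agilent arrays made double-stranded by primer extension and probed with GST-tagged yeast transcription factors at about 100-200 nM. Fluorescent anti-GST detected bound protein, and masliner normalised the scans.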
For AATTGTAC, the “PBM E-score” value was 0.252.
In the case of GTAGATCA, the “PBM E-score” value is reported as 0.0116.
For AGCAGATC, the “PBM E-score” value was 0.256.
With CATTATAA the “PBM E-score” value was 0.104.
For CGGGTGAC, the “PBM E-score” value was -0.0446.
GATAATAA was tested, and the “PBM E-score” value was 0.0805.
For ACTAAAAC, the “PBM E-score” value was 0.116.
In the case of CCTATTAC, the “PBM E-score” value is reported as -0.0089.
For TAATAATA, the “PBM E-score” value was 0.29.
AAATTACT was tested, and the “PBM E-score” value was 0.314.
GGGACGAA was tested, and the “PBM E-score” value was -0.108.
With CCGGTTAG the “PBM E-score” value was 0.0658.
In the case of ACTTATAA, the “PBM E-score” value is reported as 0.279.
With ATTAGCAG the “PBM E-score” value was 0.0216.
For GTATCTTA, the “PBM E-score” value was 0.287.
In the case of CGCGCTTC, the “PBM E-score” value is reported as 0.0321.
With TGTTATAA the “PBM E-score” value was 0.253.
With CAAGCACA the “PBM E-score” value was -0.0831.
In the case of CACGAAAA, the “PBM E-score” value is reported as 0.161.
AGTGATTC was tested, and the “PBM E-score” value was 0.11.
GGTAGTAA was tested, and the “PBM E-score” value was -0.0434.
For GTCAGCAC, the “PBM E-score” value was 0.261.
With GTTTATTA the “PBM E-score” value was 0.293.
With GAGTATCA the “PBM E-score” value was -0.045.
In the case of ACGTGCGC, the “PBM E-score” value is reported as 0.122.
GATGATTA was tested, and the “PBM E-score” value was 0.126.
For GGGTCTAC, the “PBM E-score” value was -0.0723.
ATTAACAA was tested, and the “PBM E-score” value was 0.201.
GTTTGTAA was tested, and the “PBM E-score” value was 0.137.
For GCCTTATA, the “PBM E-score” value was -0.0929.
ATGAAAAT was tested, and the “PBM E-score” value was 0.0649.
In the case of ATGTGACA, the “PBM E-score” value is reported as 0.281.
In the case of AAATCGTA, the “PBM E-score” value is reported as -0.0277.
For AGGGGGAA, the “PBM E-score” value was -0.248.
In the case of AATTCCAT, the “PBM E-score” value is reported as 0.0643.
In the case of ACATATTA, the “PBM E-score” value is reported as 0.317.
CTTTACCA was tested, and the “PBM E-score” value was 0.00321.
For ACAATTAT, the “PBM E-score” value was 0.267.
With CAGTCTGA the “PBM E-score” value was 0.0314.
In the case of CTATTACC, the “PBM E-score” value is reported as -0.0596.
In the case of CTCTGGGA, the “PBM E-score” value is reported as -0.252.
With CAGCATAA the “PBM E-score” value was 0.169.
With AGACTTGA the “PBM E-score” value was -0.0266.
For AAACTAAT, the “PBM E-score” value was 0.36.
CACATGTA was tested, and the “PBM E-score” value was 0.109.
In the case of ATCGCCCG, the “PBM E-score” value is reported as -0.0312.
For ATCCTTCA, the “PBM E-score” value was -0.174.
For CACGACTA, the “PBM E-score” value was -0.148.
CATTTATA was tested, and the “PBM E-score” value was 0.021.
GGCTGTAC was tested, and the “PBM E-score” value was -0.0764.
In the case of AGTCAAGA, the “PBM E-score” value is reported as 0.121.
CCCGCGCA was tested, and the “PBM E-score” value was 0.106.
With GACTGCGC the “PBM E-score” value was -0.0924.
For GGGGTTCA, the “PBM E-score” value was -0.191.
In the case of ATATTTAG, the “PBM E-score” value is reported as 0.255.
In the case of GACCGGGC, the “PBM E-score” value is reported as -0.104.
With CTCGCTGA the “PBM E-score” value was 0.0202.
In the case of AATTACAC, the “PBM E-score” value is reported as 0.148.
For AAAAGAAG, the “PBM E-score” value was 0.0683.
For GGCGTTAC, the “PBM E-score” value was -0.0303.
CTGAGTAC was tested, and the “PBM E-score” value was -0.06.
For TAAGCACA, the “PBM E-score” value was 0.295.
With AACGGATC the “PBM E-score” value was 0.217.
In the case of ATTAATGC, the “PBM E-score” value is reported as 0.167.
For AGTCCAGC, the “PBM E-score” value was -0.112.
In the case of GCTGACCC, the “PBM E-score” value is reported as -0.145.
For CCCGCCGC, the “PBM E-score” value was -0.0389.
With CATTACTA the “PBM E-score” value was 0.25.
AAACTTAA was tested, and the “PBM E-score” value was 0.171.
ACGGCGTA was tested, and the “PBM E-score” value was 0.0105.
In the case of AGAACGCG, the “PBM E-score” value is reported as 0.0894.
In the case of AAAATTCG, the “PBM E-score” value is reported as 0.201.
AAGCGCGC was tested, and the “PBM E-score” value was 0.276.
For AAAATGGA, the “PBM E-score” value was 0.267.
For CTGAAGTC, the “PBM E-score” value was -0.0337.
In the case of GATTAAAA, the “PBM E-score” value is reported as 0.214.
ACATCGAA was tested, and the “PBM E-score” value was 0.169.
With CTCCTACC the “PBM E-score” value was -0.236.
GGAGATCA was tested, and the “PBM E-score” value was -0.0337.
With TCTTACCA the “PBM E-score” value was -0.131.
In the case of ATTATTAC, the “PBM E-score” value is reported as 0.0832.
For ATTATTCC, the “PBM E-score” value was 0.131.
For CTCCATAC, the “PBM E-score” value was -0.104.
In the case of TTATTAAA, the “PBM E-score” value is reported as 0.307.
In the case of AGCAATCC, the “PBM E-score” value is reported as -0.214.
With ACCGTGTA the “PBM E-score” value was 0.00454.
GCGCACCA was tested, and the “PBM E-score” value was 0.134.
For CGCTCAAA, the “PBM E-score” value was 0.0635.
With AGCGGATA the “PBM E-score” value was -0.0234.
ACCCTAAG was tested, and the “PBM E-score” value was -0.101.
AATATCCT was tested, and the “PBM E-score” value was -0.0122.
ATTACAAG was tested, and the “PBM E-score” value was 0.0206.
TCGCGAGA was tested, and the “PBM E-score” value was 0.165.
For GCTGACCA, the “PBM E-score” value was 0.252.
AGAACCAA was tested, and the “PBM E-score” value was -0.131.
AGCTCCAC was tested, and the “PBM E-score” value was -0.0867.
With ATACCTAA the “PBM E-score” value was 0.227.
CATTGTAC was tested, and the “PBM E-score” value was 0.0995.
With ATTTGATG the “PBM E-score” value was 0.148.
CCCCTATA was tested, and the “PBM E-score” value was -0.144.
AAGCCTTG was tested, and the “PBM E-score” value was 0.00151.
For TTAAACAA, the “PBM E-score” value was -0.157.
With AATCGGAT the “PBM E-score” value was 0.283.
For CCAGGAAG, the “PBM E-score” value was -0.131.
CAACCGAC was tested, and the “PBM E-score” value was 0.252.
In the case of GAGCATCC, the “PBM E-score” value is reported as -0.169.
For AGGGGCGC, the “PBM E-score” value was -0.103.
In the case of CACGATTA, the “PBM E-score” value is reported as 0.162.
For CACGACAG, the “PBM E-score” value was 0.0344.
For CTAGGTGC, the “PBM E-score” value was -0.221.
For ATTTGATC, the “PBM E-score” value was -0.0183.
For GCGCATCC, the “PBM E-score” value was -0.0757.
